# Test results taken from PubChem BioAssay (NCATS).
# Inconclusive results are not listed. Where a call stands in place of a potency, no number is given. Values without a mark were called inactive. Active and inactive are the calls of the source. Calls follow the shape of the dose curve; as a rule, active = well fitted curve in the direction sought with a large enough effect; inconclusive = small, poorly fitted or top-dose-only effect, or another doubt; inactive = no such curve, though single readings can be large; an effect the other way counts as inactive or inconclusive.
# Experiments:
# MCC-13 = assay: qHTS assay to identify novel small-molecules to repurpose for Merkel cell carcinoma treatment (AID 1296009); details: MCC and control cell lines, CellTiter-Glo viability, 72 h; series mostly up to 46 µM; also: nearly all actives have a fitted effect of over 60% in size
# Outline: (§1)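 Cell viability, measured as CellTiter-Glo luminescence, was normalized between DMSO and no-cell wells. The cells had been exposed to 8- or 11-point compound dilutions for 72 hr at 37 degree celsius.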
# MCC-26 = assay: as above; details: MCC and control cell lines, CellTiter-Glo viability, 72 h; series mostly up to 46 µM
# Outline: as §1
# MKL-1 = assay: as above; details: MCC and control cell lines, CellTiter-Glo viability, 72 h; series mostly up to 46 µM
# Outline: as §1
# MKL-2 = assay: as above; details: MCC and control cell lines, CellTiter-Glo viability, 72 h; series mostly up to 46 µM
# Outline: as §1
# C33A = assay: Primary qHTS to identify gynecologic anti-cancer compounds using libraries of approved drugs and bioactive compounds (AID 1345084); details: Gynecologic cancer cell panel viability, ATPlite luminescence, 48 h; series mostly up to 57.5 µM; also: nearly all actives have a fitted effect of over 55% in size
# Outline: (§2)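 Cells, 1,000 per well, plated 16 h, then exposed 48 h at 37 C to compounds. Viability by ATPlite luminescence after 15 min at room temperature.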
# CAOV3 = assay: as above; details: Gynecologic cancer cell panel viability, ATPlite luminescence, 48 h; series mostly up to 57.5 µM
# Outline: as §2
# CASKI = assay: as above; details: Gynecologic cancer cell panel viability, ATPlite luminescence, 48 h; series mostly up to 57.5 µM
# Outline: as §2
# Es-2 = assay: as above; details: Gynecologic cancer cell panel viability, ATPlite luminescence, 48 h; series mostly up to 57.5 µM
# Outline: as §2
# HeLa = assay: as above; details: Gynecologic cancer cell panel viability, ATPlite luminescence, 48 h; series mostly up to 57.5 µM
# Outline: as §2
# Hek293T [1] = assay: as above; details: Gynecologic cancer cell panel viability, ATPlite luminescence, 48 h, control line for the selectivity index; series mostly up to 57.5 µM
# Outline: as §2
# JEG-3 = assay: as above; details: Gynecologic cancer cell panel viability, ATPlite luminescence, 48 h; series mostly up to 57.5 µM
# Outline: as §2
# PA-1 = assay: as above; details: Gynecologic cancer cell panel viability, ATPlite luminescence, 48 h; series mostly up to 57.5 µM
# Outline: as §2
# SKOV3 = assay: as above; details: Gynecologic cancer cell panel viability, ATPlite luminescence, 48 h; series mostly up to 57.5 µM
# Outline: as §2
# UISO = assay: qHTS assay to identify novel small-molecules to repurpose for Merkel cell carcinoma treatment (AID 1296009); details: MCC and control cell lines, CellTiter-Glo viability, 72 h; series mostly up to 46 µM; also: nearly all actives have a fitted effect of over 60% in size
# Outline: as §1
# WaGa = assay: as above; details: MCC and control cell lines, CellTiter-Glo viability, 72 h; series mostly up to 46 µM
# Outline: as §1
# HACAT = assay: as above; details: MCC and control cell lines, CellTiter-Glo viability, 72 h; at 44.8 µM (top of the series) unless noted
# Outline: as §1
# OV90 = assay: Primary qHTS to identify gynecologic anti-cancer compounds using libraries of approved drugs and bioactive compounds (AID 1345084); details: Gynecologic cancer cell panel viability, ATPlite luminescence, 48 h; series mostly up to 57.5 µM; also: nearly all actives have a fitted effect of over 55% in size
# Outline: as §2
# NIH3T3 [2] = assay: qHTS assay to identify novel small-molecules to repurpose for Merkel cell carcinoma treatment (AID 1296009); details: MCC and control cell lines, CellTiter-Glo viability, 72 h; at 44.8 µM (top of the series) unless noted; also: nearly all actives have a fitted effect of over 60% in size
# Outline: as §1
# NIH3T3 [3] = assay: Cytotoxic Profiling of Annotated Libraries Using Quantitative High-Throughput Screening (AID 1296008); details: Five cell lines viability, CellTiter-Glo ATP luminescence, 48-72 h; max response: stronger effect = lower value; also: nearly all actives have a fitted effect of over 60% in size
# Outline: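 Cytotoxicity was measured as CellTiter-Glo ATP luminescence, read after 10 min at room temperature. Compound treatment of the cells lasted 48 or 72 hr at 37 degrees Celsius in a qHTS format.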
# HEK293T [4] = assay: qHTS assay to identify novel small-molecules to repurpose for Merkel cell carcinoma treatment (AID 1296009); details: MCC and control cell lines, CellTiter-Glo viability, 72 h; at 44.8 µM (top of the series) unless noted; also: nearly all actives have a fitted effect of over 60% in size
# Outline: as §1
# Potency is read from the fitted curve at half-maximal effect.
smiles,measurement,setting,value
CC(C)(c1ccc(O)cc1)c1ccc(O)cc1,Potency,MCC-13,inactive
same,Potency,MCC-26,inactive
same,Potency,MKL-1,inactive
same,Potency,MKL-2,inactive
same,Potency,C33A,inactive
same,Potency,CAOV3,inactive
same,Potency,CASKI,inactive
same,Potency,Es-2,inactive
same,Potency,HeLa,inactive
same,Potency,Hek293T [1],inactive
same,Potency,JEG-3,inactive
same,Potency,PA-1,inactive
same,Potency,SKOV3,inactive
O=C(CCC1CCN(Cc2ccccc2)CC1)c1ccc2c(c1)NCCCC2,Potency,MCC-13,inactive
same,Potency,MCC-26,inactive
same,Potency,MKL-1,inactive
same,Potency,UISO,inactive
same,Potency,WaGa,inactive
same,Potency,C33A,inactive
same,Potency,CASKI,inactive
same,Potency,Es-2,inactive
same,Potency,HeLa,inactive
same,Potency,Hek293T [1],inactive
same,Potency,JEG-3,inactive
CCC(=O)O[C@]1(C(=O)COC)[C@@H](C)C[C@H]2[C@@H]3CCC4=CC(=O)C=C[C@]4(C)C3(F)[C@@H](O)C[C@@]21C (stereo not given in full),outcome,HACAT,inactive
same,Potency,MCC-13,inactive
same,Potency,MCC-26,inactive
same,Potency,MKL-1,inactive
same,Potency,MKL-2,inactive
same,Potency,UISO,inactive
same,Potency,WaGa,inactive
same,Potency,C33A,inactive
same,Potency,CAOV3,inactive
same,Potency,CASKI,inactive
same,Potency,Es-2,inactive
same,Potency,HeLa,inactive
same,Potency,Hek293T [1],inactive
same,Potency,JEG-3,inactive
same,Potency,OV90,inactive
same,Potency,PA-1,inactive
same,Potency,SKOV3,inactive
CCCc1c2oc(C(=O)O)cc(=O)c2cc2c(=O)cc(C(=O)O)n(CC)c12,outcome,HACAT,inactive
same,Potency,MCC-13,inactive
same,Potency,MCC-26,inactive
same,Potency,MKL-1,inactive
same,Potency,MKL-2,inactive
same,outcome,NIH3T3 [2],inactive
same,Potency,UISO,inactive
same,Potency,WaGa,inactive
same,Potency,C33A,inactive
same,Potency,CAOV3,inactive
same,Potency,CASKI,inactive
same,Potency,Es-2,inactive
same,Potency,HeLa,inactive
same,Potency,Hek293T [1],inactive
same,Potency,JEG-3,inactive
same,Potency,OV90,inactive
same,Potency,PA-1,inactive
CN(CC1(C)CCCO1)S(=O)(=O)c1ccc(Cl)c(S(N)(=O)=O)c1 (stereo not given),Potency,MCC-13,inactive
same,Potency,MCC-26,inactive
same,Potency,MKL-1,inactive
same,Potency,MKL-2,inactive
same,Potency,UISO,inactive
same,Potency,WaGa,inactive
same,Potency,C33A,inactive
same,Potency,CAOV3,inactive
same,Potency,CASKI,inactive
same,Potency,Es-2,inactive
same,Potency,HeLa,inactive
same,Potency,Hek293T [1],inactive
same,Potency,JEG-3,inactive
same,Potency,OV90,inactive
same,Potency,PA-1,inactive
same,Potency,SKOV3,inactive
CCOC(=O)[C@H](CCc1ccccc1)N[C@@H](C)C(=O)N(CC(=O)O)C1Cc2ccccc2C1,Potency,MCC-13,inactive
same,Potency,MCC-26,inactive
same,Potency,MKL-1,inactive
same,Potency,MKL-2,inactive
same,Potency,UISO,inactive
same,Potency,WaGa,inactive
same,Potency,C33A,inactive
same,Potency,CAOV3,inactive
same,Potency,CASKI,inactive
same,Potency,Es-2,inactive
same,Potency,HeLa,inactive
same,Potency,Hek293T [1],inactive
same,Potency,JEG-3,inactive
same,Potency,OV90,inactive
same,Potency,PA-1,inactive
same,Potency,SKOV3,inactive
CC(=O)O[C@@H]1C(=O)O[C@@H]2[C@H]1OC(=O)[C@@H]2OC(C)=O,Potency,MCC-13,inactive
same,Potency,MCC-26,inactive
same,Potency,MKL-1,inactive
same,Potency,MKL-2,inactive
same,Potency,UISO,inactive
same,Potency,WaGa,inactive
same,Potency,C33A,inactive
same,Potency,CAOV3,inactive
same,Potency,CASKI,inactive
same,Potency,Es-2,inactive
same,Potency,HeLa,inactive
same,Potency,Hek293T [1],inactive
same,Potency,JEG-3,inactive
same,Potency,OV90,inactive
same,Potency,PA-1,inactive
same,Potency,SKOV3,inactive
Nc1ccc2c(c1)CN1C(=O)c3ccccc3C1=N2,Potency,NIH3T3 [3],7.31 µM (active)
same,Potency,MCC-26,inactive
same,Potency,MKL-2,inactive
same,Potency,UISO,inactive
same,Potency,CASKI,6.31 µM (active)
same,Potency,Es-2,10 µM (active)
same,Potency,JEG-3,11.2 µM (active)
same,Potency,SKOV3,7.94 µM (active)
CN=C(N)NC(=O)Nc1c(C)cccc1C,outcome,HACAT,inactive
same,Potency,MCC-13,inactive
same,Potency,MCC-26,inactive
same,Potency,MKL-1,inactive
same,Potency,MKL-2,inactive
same,Potency,UISO,inactive
same,Potency,WaGa,inactive
same,Potency,C33A,inactive
same,Potency,CAOV3,inactive
same,Potency,CASKI,inactive
same,Potency,Es-2,inactive
same,Potency,HeLa,inactive
same,Potency,Hek293T [1],inactive
same,Potency,JEG-3,inactive
same,Potency,OV90,inactive
same,Potency,PA-1,inactive
same,Potency,SKOV3,inactive
CC(C)C[C@H](NC(=O)CNC(=O)[C@H](Cc1ccc(O)cc1)NC(=O)[C@H](CO)NC(=O)[C@H](Cc1c[nH]c2ccccc12)NC(=O)[C@H](Cc1cnc[nH]1)NC(=O)[C@@H]1CCC(=O)N1)C(=O)N[C@@H](CCCN=C(N)N)C(=O)N1CCC[C@H]1C(=O)NCC(N)=O (stereo in doubt),Potency,MCC-13,inactive
same,Potency,MCC-26,inactive
same,Potency,MKL-1,inactive
same,Potency,MKL-2,inactive
same,Potency,WaGa,inactive
N#C/C(=C1/SC[C@@H](c2ccc(Cl)cc2Cl)S1)n1ccnc1,max response,NIH3T3 [3],-5.57%
same,Potency,MCC-26,inactive
same,Potency,C33A,inactive
same,Potency,CAOV3,inactive
same,Potency,CASKI,inactive
same,Potency,Es-2,inactive
same,Potency,HeLa,inactive
same,Potency,Hek293T [1],inactive
same,Potency,JEG-3,inactive
same,Potency,PA-1,inactive
same,Potency,SKOV3,inactive
O=C1NC(=O)/C(=C/c2ccc3c(c2)OC(F)(F)O3)S1,max response,NIH3T3 [3],-4.12%
same,Potency,C33A,inactive
same,Potency,CAOV3,inactive
same,Potency,CASKI,inactive
same,Potency,Hek293T [1],inactive
same,Potency,SKOV3,inactive
OCc1c[nH]c2ccccc12,Potency,MCC-13,inactive
same,Potency,MCC-26,inactive
same,Potency,MKL-2,24.3 µM (active)
same,Potency,UISO,10.9 µM (active)
same,Potency,C33A,35.5 µM (active)
CCOC(=O)c1ccc(O)c(O)c1,outcome,HEK293T [4],inactive
same,Potency,MCC-26,inactive
same,Potency,MKL-1,5.96 µM (active)
same,Potency,C33A,inactive
same,Potency,CAOV3,inactive
same,Potency,CASKI,inactive
same,Potency,Es-2,inactive
same,Potency,HeLa,inactive
same,Potency,Hek293T [1],inactive
same,Potency,JEG-3,inactive
same,Potency,OV90,inactive
CCCCCCCCCCCCCCCC[N+](C)(C)Cc1ccccc1,Potency,NIH3T3 [3],11.9 µM (active)
same,Potency,MCC-26,29.9 µM (active)
same,Potency,MKL-1,5.96 µM (active)
same,Potency,MKL-2,0.335 µM (active)
same,Potency,UISO,4.22 µM (active)
same,Potency,C33A,28.2 µM (active)
same,Potency,CAOV3,20 µM (active)
same,Potency,HeLa,25.1 µM (active)
same,Potency,JEG-3,inactive
same,Potency,OV90,25.1 µM (active)
same,Potency,PA-1,15.8 µM (active)
